Screening data deposited in PubChem BioAssay by National Center for Advancing Translational Sciences (NCATS).
NTMT1 inhibitor – NTMT1 methyltransferase inhibition. Q9BV86. actives 2.5% (n = 59,000). NTMT1 MTase-Glo SAH luminescence, purified enzyme. AID 1645870. Potency, µM (series often up to 114 µM), inactives show at the top dose activity change, negative = inhibition, most hits filed as inhibitors;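 further: potency means the concentration at half of the fitted maximal effect; plate controls were DMSO vehicle for no effect and no enzyme for full effect; nearly all actives have a fitted effect of over 65% in size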
HTT promoter inh – inhibits huntingtin promoter activity; Potency, µM (doses to about 57.5 µM), for the others: at the highest dose activity change, negative = inhibition, actives largely listed as inhibitors; HEK293 HTT promoter firefly luciferase reporter, 24 h; actives 0.93% (n = 48,000); further: potency means the concentration at half of the fitted maximal effect; nearly all actives have a fitted effect of over 50% in size
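Firefly luciferase readout (Dual-Glo, 10 min RT) after 24 h, 37 °C compound exposure (final up to 57.5 uM) of HEK293 reporter cells cultured 24 h beforehand; PTC124 at 50 uM final as control inhibitor; activity scaled vehicle 0%, zero RLU -100%.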
TSG101-PTAP inh – blocks PTAP binding to human TSG101, validation; Q99816; Fluorescence polarization, FITC-PTAP peptide/Tsg101, 20 min; Potency, µM (highest dose often 115 µM), usual class: inhibitors; 44,000 tested, under 10 active; AID 1347069; further: potency means the concentration at half of the fitted maximal effect; 0% is about no effect
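Steps: Tsg101 binding domain (10 uM final) in HEPES pH 7.5/NaCl/Tween 20/EDTA/TCEP; add compound; add FITC-PTAP peptide (50 nM final); incubate 20 min r.t.; read polarization.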
GALK inh – inhibitors of human galactokinase (GALK); recombinant GALK, Kinase-Glo ATP luminescence, 1 h; AID 1347072; Potency, µM (highest dose often 57.5 µM), for the others: top-dose activity, negative = inhibition, most hits filed as inhibitors; 44,000 tested, under 10 active;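 further: plate controls were full GALK reaction for no effect and reaction lacking GALK for full effect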
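5 nM GALK; 35 uM ATP; 100 uM D-galactose; 20 mM HEPES pH 8.0, 5 mM MgCl2, 60 mM NaCl, 1 mM DTT, 0.01% BSA; 1 h RT; Kinase-Glo Plus luminescence.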
OvCa metastasis – inhibitors of ovarian cancer cell adhesion and invasion in omental model; actives 0.1% (n = 46,000); Potency, µM (series often up to 45.8 µM), for the others: at the top dose activity change, negative = inhibition, usual class: inhibitors; SKOV3ip1-GFP adhesion/invasion on 3D omental model, fluorescence;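 further: potency means the concentration at half of the fitted maximal effect; plate controls were DMSO wells for no effect and tomatine positive control wells for full effect; nearly all actives have a fitted effect of over 65% in size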
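qHTS, 4-pt dose (0.36-46 umol/L); SKOV3ip1-GFP, 1,200 cells/well, no FBS; primary omental fibroblast/mesothelial co-culture 48 h pre-grown; 2 h RT + 16 h 37 C; PBS wash, 4% PFA; GFP count 488/509 nm.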
HTT-AS act – activates huntingtin-antisense promoter activity. HEK293 HTT-AS promoter firefly luciferase reporter, 24 h; response scale: percent change from vehicle, -100% = no light. Potency, µM (titrated, usually from 57.5 µM), for inactives: at the highest dose activity change, positive = activation, actives largely listed as activators. actives 0.24% (n = 48,000); further: potency means the concentration at half of the fitted maximal effect; nearly all actives have a fitted effect of over 55% in size
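HEK293 Fluc reporter, 2,500 cells/well, 24 h pre-culture; cpds up to 57.5 uM final, 24 h 37 degrees C; Dual-Glo, 10 min RT; normalized vehicle = 0%, zero RLU = -100%.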
DYRK1A inh-1 – human DYRK1A kinase inhibition by ATP depletion readout; shares compounds with NTMT1 inhibitor; Potency, µM (highest dose often 76.9 µM), without a hit: top-dose activity change, negative = inhibition, hits mostly inhibitors; actives 80% (n = 100); recombinant DYRK1A, Kinase-Glo ATP depletion luminescence; AID 2705
CLK4 inh – inhibitors of human CLK4 kinase, SAR round 2. shares compounds with NTMT1 inhibitor. Reaction Biology kinase assay, 10 uM ATP. Potency, µM, most hits filed as inhibitors. actives 100% (n = 65); calls by dose curve
DYRK1A inh-2 – inhibitors of human DYRK1A kinase | shares compounds with NTMT1 inhibitor | Reaction Biology kinase assay, 10 uM ATP | Potency, µM, actives largely listed as inhibitors | actives 90% (n = 65);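 active means compounds that showed inhibition of Dyrk1a and received a fitted potency; inactive means compounds that showed no inhibition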
CLK2 RBC – blocks human CLK2 kinase in radiometric assay; shares compounds with NTMT1 inhibitor; Reaction Biology kinase assay, 10 uM ATP; Potency, µM, actives largely listed as inhibitors; actives 90% (n = 65);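 active means compound that inhibits Clk2 kinase in the dose series, with an IC50 potency reported; inactive means no inhibition seen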
CLK3 inh – blocks human CLK3 kinase activity. recombinant CLK3 kinase assay, 10 uM ATP. Potency, µM, most hits filed as inhibitors. shares compounds with NTMT1 inhibitor. actives 40% (n = 65);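 active means compounds that inhibited Clk3 enough in the ten-dose series to give a half-maximal potency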
DYRK1B RBC – inhibitors of human Dyrk1b kinase; actives 80% (n = 65); shares compounds with NTMT1 inhibitor; Potency, µM, most hits filed as inhibitors; AID 504429; Recombinant Dyrk1b kinase assay, 10 uM ATP;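 active means compounds whose dose response shows an inhibitor phenotype against the kinase Dyrk1b; inactive means compounds showing no inhibitor phenotype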
Target sequence (Q9Y463 whole entry, looked up): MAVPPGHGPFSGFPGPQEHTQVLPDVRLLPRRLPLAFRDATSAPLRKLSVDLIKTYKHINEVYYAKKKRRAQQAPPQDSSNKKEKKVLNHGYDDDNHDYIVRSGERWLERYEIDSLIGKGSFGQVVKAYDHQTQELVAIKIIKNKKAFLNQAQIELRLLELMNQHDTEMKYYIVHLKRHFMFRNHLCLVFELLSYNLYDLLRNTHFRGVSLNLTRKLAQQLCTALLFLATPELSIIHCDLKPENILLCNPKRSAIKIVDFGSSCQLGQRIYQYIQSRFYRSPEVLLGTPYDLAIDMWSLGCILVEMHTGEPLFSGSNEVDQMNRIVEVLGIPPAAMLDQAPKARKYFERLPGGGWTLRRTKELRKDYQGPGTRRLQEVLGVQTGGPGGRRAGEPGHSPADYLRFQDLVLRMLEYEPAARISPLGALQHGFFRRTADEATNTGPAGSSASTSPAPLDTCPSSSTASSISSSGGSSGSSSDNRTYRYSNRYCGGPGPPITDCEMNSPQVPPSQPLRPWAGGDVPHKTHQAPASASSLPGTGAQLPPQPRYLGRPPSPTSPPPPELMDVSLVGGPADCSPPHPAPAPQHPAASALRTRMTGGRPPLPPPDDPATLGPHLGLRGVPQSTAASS
CLK1 RBC – inhibitors of human CLK1 kinase | shares compounds with NTMT1 inhibitor | actives 90% (n = 65) | recombinant Clk1 kinase assay, 10 uM ATP | Potency, µM, usual class: inhibitors;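 active means compounds that block the splicing kinase Clk1 enough to give a fitted half-inhibition concentration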
NNMT inh – human NNMT inhibition, NTMT1 counter-screen; shares compounds with NTMT1 inhibitor; NNMT MTase-Glo luminescence, SAH detection; Potency, µM (top dose mostly 57.1 µM), without a hit: top-dose activity, negative = inhibition, hits mostly inhibitors; actives 10% (n = 120)
Active calls of the source: *; i = inactive; ? = inconclusive; nt = no result shown; [ ] = remark or other dose. A selection: hits, their analogues and other compounds. The true share with any hit is near 2.5%. Unless noted, the call rests on the fitted dose curve; in most records, active means well fitted curve in the direction sought with a large enough effect; inconclusive means small, poorly fitted or top-dose-only effect, or another doubt; inactive means no such curve, though single readings can be large; an effect the other way counts as inactive or inconclusive.

SMILES	NTMT1 inhibitor	HTT promoter inh	TSG101-PTAP inh	GALK inh	OvCa metastasis	HTT-AS act	DYRK1A inh-1	others
CCOC(=O)c1ccc(-c2ccc3ncnc(NCc4cccs4)c3c2)o1	nt	nt	nt	nt	nt	nt	1.5µM*	CLK4 inh=0.088*;DYRK1A inh-2=1.4µM*;CLK2 RBC=8.5µM*;CLK3 inh=i;DYRK1B RBC=4.3µM*;CLK1 RBC=0.8µM*
COc1cc2c(NC3CCN(C(C)C)CC3)nc(C3CCCCC3)nc2cc1OCCCN1CCCC1	?	-23%	nt	nt	12µM*	4%	nt	NNMT inh=?
C=Cc1cc2oc(-c3ccc(O)c(F)c3)nc2cc1O	28µM*	nt	nt	nt	nt	nt	nt	NNMT inh=?
CCC(C)CCCCC(=O)N[C@@H](CCN)C(=O)NC(C(=O)N[C@H](CCN)C(=O)N[C@@H]1CCNC(=O)C([C@@H](C)O)NC(=O)[C@@H](CCN)NC(=O)[C@@H](CCN)NC(=O)[C@@H](CC(C)C)NC(=O)[C@H](Cc2ccccc2)NC(=O)[C@H](CCN)NC1=O)[C@@H](C)O (some centres not stated)	?	-5%	nt	nt	2%	-4%	nt
Cc1cc(C)c2c(N)c(C(=O)NCc3ccc(Cl)cc3)sc2n1	-10%[57.5 µM]	nt	nt	nt	nt	nt	nt	NNMT inh=-8%
CCCCn1c(CNC(=O)c2ccc(OC)cc2)nnc1SCC(=O)Nc1ccc(OC)cc1	?	-21%	i	0%	24%	-22%	nt
Cc1cc(CNc2ncnc3ccc(-c4ccc5c(c4)OCO5)cc23)c(C)o1	?	nt	nt	nt	nt	nt	0.37µM*	CLK4 inh=0.44*;DYRK1A inh-2=0.58µM*;CLK2 RBC=15µM*;CLK3 inh=i;DYRK1B RBC=4.9µM*;CLK1 RBC=0.86µM*
CCC1C(=O)N(C)c2cnc(Nc3ccc(C(=O)NC4CCN(C)CC4)cc3OC)nc2N1C1CCCC1 (configuration not stated)	13µM*	nt	nt	nt	nt	nt	nt	NNMT inh=?
Cc1ccc(C(=O)Nc2ccccc2C(=O)Nc2nc(-c3ccccc3)cs2)cc1	3%[57.5 µM]	nt	nt	nt	nt	nt	nt
C/C(=C\Cc1c(O)c(Cl)c(C)c(C=O)c1O)CC/C=C(\C)[C@H]1CC(=O)C(C)(C)O1	-17%[29.8 µM]	nt	nt	nt	nt	nt	nt
CC(C)c1ccc(NC(=O)c2cc(S(=O)(=O)NCCc3ccccc3)ccc2F)cc1	5%	?	i	-1%	-20%	-33%	nt
O=C(Nc1cncc(-c2ccncc2)c1)c1cccs1	15%	nt	nt	nt	nt	nt	nt
COc1ccc(-c2nc(CSCC(=O)N3CCN(c4ccccc4)CC3)c(C)o2)cc1	3%	?	i	-1%	9%	-57%	nt
Cc1ccc(-n2cnc3cc(C(=O)N4CCCCC4)ccc32)cc1	2%	nt	nt	nt	nt	nt	nt
Cc1[nH]c2ccc(F)cc2c1-c1nc2c3cccnc3c3ncccc3c2[nH]1	44%[57.5 µM]	nt	nt	nt	nt	nt	nt
CN(C)CCNc1ncnc2ccc(-c3ccc4c(c3)OCO4)cc12	?	nt	nt	nt	nt	nt	1.6µM*	CLK4 inh=1.9*;DYRK1A inh-2=1.4µM*;CLK2 RBC=15µM*;CLK3 inh=i;DYRK1B RBC=7.3µM*;CLK1 RBC=4.2µM*
COc1cc2c(Nc3cc(F)c(Cl)c(Cl)c3)ncnc2cc1OCC1CCCN(C)CCC1	35µM*	nt	nt	nt	nt	nt	nt	NNMT inh=?
Cc1cccc(CNc2ncnc3ccc(-c4cccc(C)c4)cc23)c1	-1%	nt	nt	nt	nt	nt	nt
